Measured values as given in PubChem BioAssay (NCATS).
Inconclusive results are not listed. Where a call stands in place of a potency, no number is given. Calls of active or inactive are those of the source. Calls come from the whole dose curve; as a rule, active = well fitted curve in the direction sought with a large enough effect; inconclusive = small, poorly fitted or top-dose-only effect, or another doubt; inactive = no such curve, though single readings can be large; an effect the other way counts as inactive or inconclusive.

How the values were obtained:
[1] = HPAF-II Cancer Cell Toxicity qHTS against the NCATS CANVASS Library (AID 1347346); note: nearly all actives have a fitted effect of over 55% in size; note: potency is the fitted concentration of half-maximal effect
Outline: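 Cytotoxicity read-out was CellTiter-Glo luminescence after 72 h at 37 degrees C exposure of HPAF-II cells (1000/well) to compounds in an 11-point titration.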

[2] = OV-SAHO Cancer Cell Toxicity qHTS against the NCATS CANVASS Library (AID 1347348); note: nearly all actives have a fitted effect of over 55% in size; note: potency is the fitted concentration of half-maximal effect
Outline: (§1)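 Cells were seeded at 1000 per well, allowed 4 h at 37 degrees C/5% CO2, then pin-treated with an 11-point compound series. After 72 h, viability was read as CellTiter-Glo luminescence following 15min at room temperature.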

[3] = SW1088 Cancer Cell Toxicity qHTS against the NCATS CANVASS Library (AID 1347350); note: nearly all actives have a fitted effect of over 75% in size; note: potency is the fitted concentration of half-maximal effect
Outline: as §1

[4] = COV-362 Cancer Cell Toxicity qHTS against the NCATS CANVASS Library (AID 1347352); note: potency is the fitted concentration of half-maximal effect
Outline: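 Toxicity was measured as CellTiter-Glo luminescence after 72 h exposure to an 11-point compound series. Compound was added to 1000 cells/well 4 h after seeding.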

[5] = A2780 Cisplatin Sensitive Ovarian Cancer Cell Toxicity qHTS against the NCATS CANVASS Library (AID 1347353); note: nearly all actives have a fitted effect of over 60% in size; note: potency is the fitted concentration of half-maximal effect
Outline: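 Cisplatin-sensitive A2780 ovarian cells (750/well) received compound in 11 concentrations, and were incubated 72 h at 37 °C. ATP content was measured by ATPLite luminescence; bortezomib served as control.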

[6] = SDT Cancer Cell Toxicity qHTS against the NCATS CANVASS Library (AID 1347365); note: nearly all actives have a fitted effect of over 60% in size; note: potency is the fitted concentration of half-maximal effect
Outline: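 Cytotoxicity taken from CellTiterGlo ATP luminescence after 72 hr at 37C, 5% CO2. Canine glioma line SDT, 500 cells/well, treated at 11 concentrations; bortezomib dose series as control.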

[7] = MCF7 Cancer Cell Toxicity qHTS against the NCATS CANVASS Library (AID 1347369); note: potency is the fitted concentration of half-maximal effect
Outline: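 MCF7 cells (500/well) were exposed 72 h at 37 °C to compounds in an 11-point series. Viability was read as ATP content by CellTiterGlo luminescence.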

[8] = qHTS for ATAD5 Antagonist screened against the NCATS CANVASS Library (AID 1347370); note: nearly all actives have a fitted effect of over 65% in size; note: potency is the fitted concentration of half-maximal effect
Outline: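 Compounds (11-point) co-dosed with 10 µM 5-FUrd for 16 h at 37 °C onto HEK293T-ATAD5 luciferase reporter cells. Viability measured by CellTiter-Fluor fluorescence, then ATAD5 reporter signal by luminescence.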

[9] = qHTS for activators of Nrf2/ARE signaling pathway screened against the NCATS CANVASS Library (AID 1347391); note: nearly all actives have a fitted effect of over 60% in size
Outline: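 Eleven-point qHTS, 16 h treatment of HepG2 cells carrying an ARE-driven beta-lactamase reporter; CCF4 ratio read (405 nm excitation, 460 and 530 nm emission), with CellTiter-Glo ATP luminescence for viability.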

[10] = qHTS for inhibitors of ER calcium dysfunction: SERCaMP assay screened against the NCATS CANVASS Library (AID 1347393); note: nearly all actives have a fitted effect of over 40% in size; note: potency is the fitted concentration of half-maximal effect
Outline: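 Thapsigargin-induced ER calcium depletion drives GLuc-SERCaMP secretion from SH-SY5Y cells; compounds given 16 h beforehand were scored by lowered coelenterazine luminescence after 4 h challenge.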

[11] = Vero-766 cells viability qHTS against the NCATS CANVASS Library: Counterscreen for Zika virus inhibition assay (AID 1347394); note: series mostly up to about 46 µM; nearly all actives have a fitted effect of over 60% in size
Outline: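 Vero 766 cells (1000/well), without Zika virus, were exposed to compounds for 72 h at 37C. Viability was measured by CellTiter Glo luminescence. Media-only wells served as 100% inhibition.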

Row | SMILES | Potency [1] | Potency [2] | Potency [3] | Potency [4] | Potency [5] | Potency [6] | Potency [7] | Potency [8] | Potency [9] | Potency [10] | Potency [11]
1 | C[N+](C)(C)CCc1c[nH]c2ccccc12 | inactive | inactive | inactive | inactive | inactive | inactive | inactive | inactive | inactive | inactive | inactive
2 | C=CC(C)(C)[C@@]12C[C@H]3C(=O)N/C(=C/c4cnc[nH]4)C(=O)N3[C@@H]1Nc1ccccc12 | inactive | inactive | inactive | inactive | inactive | inactive | inactive | inactive | – | – | inactive
3 | C/C=C(\C)C(=O)O[C@@H]1[C@@H](O)[C@@H]2O[C@H]3[C@H](O[C@@H](CCCCC)CCCCCCC(=O)CCC(=O)OC[C@@H](O2)[C@H]1OC(=O)/C=C/c1ccccc1)O[C@H](C)[C@H](OC(C)=O)[C@@H]3O | 0.133 µM (active) | 0.0747 µM (active) | 14.9 µM (active) | – | 0.332 µM (active) | 0.0526 µM (active) | – | inactive | – | 0.086 µM (active) | inactive
4 | C/C=C1/CN2CC[C@]34C(=C(C(=O)OC)[C@H]1C[C@H]23)Nc1ccccc14 | – | inactive | inactive | inactive | – | 0.662 µM (active) | – | – | – | 19.3 µM (active) | inactive
5 | C[C@]12CC(O)C3[C@@H](CC[C@@H]4C[C@@H](O)CC[C@]34CO)[C@@]1(O)CC[C@@H]2C1=CC(=O)OC1 (stereo not given in full) | 10.6 µM (active) | – | – | 7.47 µM (active) | 7.43 µM (active) | 2.64 µM (active) | 5.23 µM (active) | 13.2 µM (active) | inactive | – | –
6 | COC1=C(C2=C(OC)C(=O)c3cc4c(c(O)c3C2=O)C(=O)O[C@H](C)C4)C(=O)c2c(cc3c(c2O)C(=O)O[C@H](C)C3)C1=O | – | inactive | 3.14 µM (active) | inactive | 5.54 µM (active) | inactive | inactive | inactive | – | inactive | inactive
